# Source: PubChem BioAssay AID743366 (National Center for Advancing Translational Sciences (NCATS), 2014)
# Test: qHTS profiling of inhibitors of Plasmodium falciparum (HB3) proliferation (acoustic dispense)
# Conditions: P. falciparum HB3 in erythrocytes, SYBR Green, 72 h; at 49.8 µM (top of the series) unless noted
# Description: Plasmodium falciparum is a virulent malarial parasite that kills 1-2 million people worldwide each year. Transmitted by mosquitoes, the sporozoite form of the parasite enters the blood stream to infect hepatocytes, where they become merozoites that infect red blood cells (erythrocytes). Within erythrocytes, merozoites begin a […] cycle of growth and division, after which the parasite is released to infect new red blood cells. Gametocytes, which form within erythrocytes as well, circulate in the bloodstream and are ingested by the mosquito, thereby completing the life cycle. To profile malarial isolates for differential chemical responses and to identify inhibitors of malarial growth, an assay that measures P. falciparum growth and replication within erythrocytes was employed. This assay uses a DNA binding fluorescent dye (SYBR Green) to detect parasite DNA following cell lysis. Because mature erythrocytes lack DNA, only Plasmodium-derived DNA is detected.
# The SYBR Green viability assay was adapted from a method described previously (Plouffe et al., 2008). For screening 3 ul culture medium was dispensed into 1536 well black clear bottom plates (Aurora Biotechnologies) using a Multidrop Combi (Thermo Fisher Scientific Inc.), 23 nL of compounds in DMSO were added by an acoustic dispenser (EDC Biosystems), and 5 ul of erythrocytes infected with P. falciparum (0.3% parasitemia, 2.5% hematocrit final concentration) were added. The plates were incubated at 37 C in a humidified incubator in 5% CO2 for 72 h, and 2 ul lysis buffer (20 mM Tris HCl, 10 mM EDTA, 0.16% saponin, 1.6% triton X, 10X SYBR Green I supplied as 10,000X […] by Invitrogen) was added to each well. The plates were mixed for 25 sec with gentle shaking and incubated overnight at room temperature in the dark. The following morning, fluorescence intensity at 485(14) nm excitation and 535(25) nm emission wavelengths was measured on an EnVision (Perkin Elmer) plate reader. Plate reads were normalized relative to the control inhibitor (0.29 uM artemisinin) and vehicle (DMSO) wells present on each plate and then corrected by an algorithm using vehicle-only control plates at the beginning and end of the compound plate stack.
row,Structure (SMILES),"activity (normalised, proliferation)"
1,C=C[C@@H]1CN2CC[C@@H]1C[C@H]2[C@H](O)c1ccnc2ccc(OC)cc12,0.317%
2,CC(C)C[C@H](NC(=O)[C@H](CCc1ccccc1)NC(=O)CN1CCOCC1)C(=O)N[C@@H](Cc1ccccc1)C(=O)N[C@@H](CC(C)C)C(=O)[C@@]1(C)CO1,0.732%
3,Cc1[nH]c2ccccc2c1CCNCc1ccc(C=CC(=O)NO)cc1,-2.24%
4,CC(C)[C@H](C(=O)Nc1ccc(C(=O)NO)cc1)c1ccccc1,-0.656%
5,COC1=C2C[C@@H](C)C[C@H](OC)[C@@H](O)[C@@H](C)C=C(C)[C@H](OC(N)=O)[C@@H](OC)C=CC=C(C)C(=O)NC(=CC1=O)C2=O,-2.24%
6,COc1cc2nc(N3CCCN(C)CC3)nc(NC3CCN(Cc4ccccc4)CC3)c2cc1OC,-1.22%
7,CCCCN(CCCC)CCC(O)c1cc2c(Cl)cc(Cl)cc2c2cc(C(F)(F)F)ccc12 (stereo not given),-0.0223% [at 23.2 µM]
8,CCCCN(CCCC)CC(O)c1cc(Cl)cc2c1-c1ccc(Cl)cc1C2=Cc1ccc(Cl)cc1 (stereo not given),-1.5%
9,CC(C)N=C(N)N=C(N)Nc1ccc(Cl)cc1,-0.113%
10,O=C(Nc1ccc([N+](=O)[O-])cc1Cl)c1cc(Cl)ccc1O,99.3%
11,O=C(Nc1cn[nH]c1-c1nc2ccc(CN3CCOCC3)cc2[nH]1)NC1CC1,1.76%
12,Cc1cn(-c2cc(NC(=O)c3ccc(C)c(Nc4nccc(-c5cccnc5)n4)c3)cc(C(F)(F)F)c2)cn1,1.32%
13,CC(=O)Nc1nc(C)c(-c2ccc(Cl)c(S(=O)(=O)NCCO)c2)s1,-1.46%
14,CSc1cccc(Nc2ncc3cc(-c4c(Cl)cccc4Cl)c(=O)n(C)c3n2)c1,3%
15,COc1cc(NC(C)CCCN)c2ncccc2c1 (stereo not given),0.241%
16,CC[C@@]1([C@@H]2O[C@@H]([C@H]3O[C@@](O)(CO)[C@H](C)C[C@H]3C)C[C@H]2C)CC[C@H]([C@]2(C)CC[C@]3(C[C@H](O)[C@@H](C)[C@@H]([C@@H](C)[C@@H](OC)[C@H](C)C(=O)O)O3)O2)O1,1.41% [at 23.2 µM]
17,CS(=O)(=O)CCNCc1ccc(-c2ccc3ncnc(Nc4ccc(OCc5cccc(F)c5)c(Cl)c4)c3c2)o1,7.39%
18,CC(C)Oc1cc(Nc2nc(N[C@@H](C)c3ccc(F)cn3)ncc2Cl)[nH]n1,2.89%
19,OB1OCc2cc(F)ccc21,0.13%
20,CC[C@@]1(O)C[C@H](O[C@H]2C[C@H](N(C)C)[C@H](O[C@H]3C[C@H](O)[C@H](O[C@H]4CCC(=O)[C@H](C)O4)[C@H](C)O3)[C@H](C)O2)c2c(cc3c(c2O)C(=O)c2c(O)cccc2C3=O)[C@@H]1C(=O)OC,-2.68%

row,Structure (SMILES),"activity (normalised, proliferation)"
1,NC1CCC(Nc2nc(Nc3ccc(C(=O)N4CCCCC4)cc3)c3ncn(-c4cccc(F)c4)c3n2)CC1 (stereo not given),-0.546%
2,Nc1cccc(-c2csc(NC(=O)CCCCCCC(=O)NO)n2)c1,-0.958%
3,CO[C@H]1C=CO[C@@]2(C)Oc3c(C)c(O)c4c(O)c(c(C=NN5CCN(C)CC5)c(O)c4c3C2=O)NC(=O)C(C)=CC=C[C@H](C)[C@H](O)[C@@H](C)[C@@H](O)[C@@H](C)[C@H](OC(C)=O)[C@H]1C,-0.914% [at 16.5 µM]
4,Nc1ccc(-c2ccc3ncc4ccc(=O)n(-c5cccc(C(F)(F)F)c5)c4c3c2)cn1,-1.37%
5,Clc1ccc2c(N3CCN(CCCN4CCN(c5ccnc6cc(Cl)ccc56)CC4)CC3)ccnc2c1,-2.19% [at 23.2 µM]
6,CCOC(=O)[C@H](CCc1ccccc1)N[C@H]1CS[C@H](c2cccs2)CN(CC(=O)O)C1=O,67.9%
7,CCn1nnc2c(N3CCOCC3)nc(-c3ccc(NC(=O)Nc4ccc(C(=O)N5CCN(C)CC5)cc4)cc3)nc21,4.68%
8,CC[C@H]1OC(=O)[C@H](C)C(=O)[C@H](C)[C@@H](O[C@H]2O[C@H](C)C[C@H](N(C)C)[C@@H]2O)[C@](C)(OC)C[C@@H](C)C(=O)[C@H](C)[C@H]2N(CCCCn3cnc(-c4cccnc4)c3)C(=O)O[C@]12C,5.95%
9,Cn1c2ccccc2c2c3c(c4c5ccccc5n(CCC#N)c4c21)CNC3=O,106%
10,CO[C@@H]1C(N(C)C(=O)c2ccccc2)C[C@H]2O[C@]1(C)n1c3ccccc3c3c4c(c5c6ccccc6n2c5c31)C(=O)NC4=O (stereo not given in full),17.3%
11,CCc1cc(Nc2nccc(-c3c(-c4ccc(OC)c(C(=O)Nc5c(F)cccc5F)c4)nc4ccccn34)n2)c(OC)cc1N1CCC(N2CCN(S(C)(=O)=O)CC2)CC1,0.0178%
12,CCC[C@H](Nc1nc(-c2ccc(NC(=O)NCC)c(OC)c2)ncc1C)c1cccnc1,-0.168%
13,Cc1cn[nH]c1,39.3%
14,CC1(C)N=C(N)N=C(N)N1c1ccc(Cl)cc1,-0.199%
15,CS[C@H]1SC[C@@H]2C(=O)N(C)[C@H](C(C)C)C(=O)OC[C@H](NC(=O)c3cnc4ccccc4n3)C(=O)N[C@H](C)C(=O)N(C)[C@@H]1C(=O)N(C)[C@H](C(C)C)C(=O)OC[C@H](NC(=O)c1cnc3ccccc3n1)C(=O)N[C@H](C)C(=O)N2C,1.22%
16,COc1ccc(-c2cc3c(C)nc(N)nc3n(C3CCC(OCCO)CC3)c2=O)cn1 (stereo not given),-1.37%
17,Cc1nc2cnc3ccc(C#Cc4cccnc4)cc3c2n1-c1ccc(C(C)(C)C#N)cc1,1.13%
18,CC(Sc1nc2ccccc2[nH]1)C(=O)NN=Cc1cc(Br)ccc1O (stereo not given),-0.944% [at 4.15 µM]
19,C=CCNc1c(O)cc2c(O)c1C[C@@H](C)C[C@H](OC)[C@@H](O)[C@@H](C)C=C(C)[C@H](OC(N)=O)[C@@H](OC)C=CC=C(C)C(=O)N2,-1.74%
20,c1cncc(CN2CCC(n3ncc4c(N5CCOCC5)nc(-c5ccc6[nH]ccc6c5)nc43)CC2)c1,-0.669%
